SARS PLpro yeast: blocks SARS-CoV papain-like protease in a yeast assay; S. cerevisiae expressing SARS-CoV PLpro, growth rescue; Potency, µM (highest dose often 32.9 µM), most hits filed as activators; AID 485353; 330,000 compounds, 0.19% hits; also: nearly all actives have a fitted effect of over 55% in size
Shiga inhibitor: blocks Shiga toxin action in Vero cells | 290,000 compounds, 9.2% hits | inhibition, % at 38.7 µM | Vero cells, Shiga toxin protein synthesis inhibition reporter | AID 2315; in the data active = inhibition mostly above about 28%, no sharp cut-off; inactive = mostly below about 43%
Tb PYK inh: inhibitors of Trypanosoma brucei pyruvate kinase | Potency, µM (doses to about 76.8 µM), usual class: inhibitors | Q57TT1 | TbPYK enzyme, Kinase-Glo Plus ATP luminescence, 45 min | 410,000 compounds, 0.12% hits; active = well fitted curve in the direction sought with a large enough effect; inconclusive = small, poorly fitted or top-dose-only effect, or another doubt; inactive = no such curve, though single readings can be large; an effect the other way counts as inactive or inconclusive; also: nearly all actives have a fitted effect of over 50% in size
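Glycolytic pyruvate kinase of T. brucei was incubated with substrate, test compound and 130 uM ADP for 45 minutes at room temperature. Luminescent Kinase-Glo Plus signal was measured after 10 minutes.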
Cycloheximide cs: counter-screen hit for Shiga toxin inhibitors, cycloheximide | 300,000 compounds, 12% hits | cell reporter, cycloheximide protein synthesis inhibition counterscreen | max response, % | AID 2314; in the data active = max response mostly above about 13%, no sharp cut-off; inactive = mostly below about 14%; also: read at 38.3 µM for the half of the compounds with a filed dose
NS1 function inh: inhibitors of influenza NS1 protein function | Potency, µM (series often up to 46.1 µM) | 270,000 compounds, 0.4% hits | AID 2326; also: actives are rising curves; nearly all actives have a fitted effect of over 50% in size
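S. cerevisiae expressing influenza A NS1, grown in glucose, washed, then diluted 1:100 into pH 6.0 -URA galactose medium with 23 nl compound. Growth recovery read as OD600; NS1-free strain serves as control.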
LmPK inhibitor: inhibitors of Leishmania mexicana pyruvate kinase; AID 1721; purified LmPK, Kinase-Glo ATP luminescence, 1 h; 290,000 compounds, 0.37% hits; Q27686; Potency, µM (doses to about 57.5 µM), usual class: inhibitors; active = well fitted curve in the direction sought with a large enough effect; inconclusive = small, poorly fitted or top-dose-only effect, or another doubt; inactive = no such curve, though single readings can be large; an effect the other way counts as inactive or inconclusive
Target sequence (Q27686 whole entry, looked up): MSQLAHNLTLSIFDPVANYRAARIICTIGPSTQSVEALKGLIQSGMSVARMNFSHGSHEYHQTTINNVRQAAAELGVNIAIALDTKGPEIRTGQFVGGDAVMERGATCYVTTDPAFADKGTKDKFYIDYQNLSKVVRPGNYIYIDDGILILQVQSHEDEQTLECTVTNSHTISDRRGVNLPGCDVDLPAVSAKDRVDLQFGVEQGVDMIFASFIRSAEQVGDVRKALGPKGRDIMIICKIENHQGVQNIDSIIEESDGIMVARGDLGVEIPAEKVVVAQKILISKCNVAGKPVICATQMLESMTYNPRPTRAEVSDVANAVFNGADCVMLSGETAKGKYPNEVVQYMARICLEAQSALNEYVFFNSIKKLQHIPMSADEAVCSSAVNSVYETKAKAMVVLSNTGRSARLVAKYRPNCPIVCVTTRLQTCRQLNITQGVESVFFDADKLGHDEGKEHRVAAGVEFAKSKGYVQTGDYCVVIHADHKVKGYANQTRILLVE
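qHTS format; LmPK 0.1 nM; substrates PEP 0.5 mM and ADP 0.1 mM. One-hour room-temperature incubation, then coupled luciferase luminescence; 0.5 nM enzyme wells mark activation.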
A number is an active result; – = inactive; ? = inconclusive; · = no result given. This excerpt belongs to a sample that is enriched for hits. Unless noted, calls follow the shape of the full dose curve.

SMILES | SARS PLpro yeast | Shiga inhibitor | Tb PYK inh | Cycloheximide cs | NS1 function inh | LmPK inhibitor
COc1cc(CN2CCCCC2C(=O)Nc2ccc(Oc3ccccc3)nc2)ccc1O (centres undefined) | – | 81.4 | – | 55.2 | – | –
CC(C)(C)c1ccc(/C=N/Nc2nncn2N)cc1 | – | – | – | 17 | – | –
Cc1ccc(/C=C/C(=O)c2ccccc(=O)c2O)c(C)c1 | ? | 30.5 | – | – | – | –
Cc1cc(C)c2nc3sc(C(=O)N4CCOCC4)c(N)c3cc2c1 | – | 101 | – | 29 | – | –
COc1ccccc1N1CCN(Cc2ccc(OC)c(OC)c2OC)CC1 | – | – | · | – | – | –
CN(C)S(=O)(=O)c1cccc(NC(=O)c2ccc3nccnc3c2)c1 | – | – | – | 20 | – | –
O=c1[nH]cnc2nn(-c3ccccc3)nc12 | – | 84 | – | – | – | –
CN(C)c1ccc(-c2n[nH]c(=S)n2-c2ccccc2)cc1 | – | – | ? | – | · | –
O=C(NCc1ccccc1Cl)c1c2c(nc3ccccc13)C(=O)N(C1CCCCC1)C2 | · | · | – | · | · | ·
CN1CCc2nc(SCC(=O)OC(C)(C)C)c(C#N)cc2C1 | – | 79 | – | 35 | – | –
Cc1cccc(CN2CCN([C@H]3CS(=O)(=O)N[C@@H]3COCc3ccccc3)CC2)c1 | · | · | – | · | · | ·
Cc1ccc(Cl)cc1N1CCN(CCCNc2ncnc3onc(-c4ccc(Cl)cc4)c23)CC1 | · | · | – | · | · | ·
CSc1ccccc1NC(=O)Nc1cccc2ccccc12 | – | – | – | – | – | –
Clc1ccc(-c2nnc(C3CC3)o2)cc1 | – | – | – | – | – | –
Cc1c(C(=O)Nc2ccc(Cl)cc2)c2ccccn2c1C(=O)c1ccc(F)cc1 | – | – | – | – | – | –
COc1ccc(S(=O)(=O)NC(=O)C2(C)CCN2C(=O)C2CCCCC2)cc1OC (centres undefined) | · | · | – | · | · | ·
COc1cccc2cc(C(=O)OCc3ccccc3)c(=O)oc12 | – | 49 | – | 54 | – | –
CCCc1cc(C(=O)N2CCC(n3nccc3NC(=O)c3ccc(OC)cc3)CC2)no1 | – | 22 | – | 21 | – | –
O=C(Nc1ccc(N2CCCC2)cc1)c1cc2ccccc2o1 | – | 64.8 | – | 46.6 | – | –
COc1cccc(CNc2ccccn2)c1O | – | · | – | 34 | – | –
CCN(CC)C(=O)CSC(=Nc1ccccc1F)NC#N | – | 73.2 | – | 21.7 | – | –
CCC(=O)N1CCc2cc(S(=O)(=O)NCCC(=O)Nc3ccc(C)cc3)ccc21 | · | · | – | · | · | ·
C#CCSc1nnnn1-c1ccc(OCC)cc1 | – | – | – | – | – | –
O=C(/C=C/c1ccc(F)cc1)c1ccccc1Br | – | – | – | 20 | – | –
CCNC(=O)C1(C)CCN(C(=O)c2ccc(OC)cc2OC)C1 (centres undefined) | · | · | – | · | · | ·
SMILES | SARS PLpro yeast | Shiga inhibitor | Tb PYK inh | Cycloheximide cs | NS1 function inh | LmPK inhibitor
CCOc1c(Nc2ccccc2O)c(=O)c1=O | – | – | – | – | – | –
O=C(Oc1ccc(/C=N/O)cc1)c1ccccc1Cl | – | 69 | – | 51 | – | –
CNc1ccc(Cl)nn1 | – | – | – | – | · | –
O=C(c1ccccc1)N1CCN(C(=O)c2ccccc2)c2ccccc21 | · | · | – | · | · | ·
COc1ccc(NC(=S)Nc2cc(C)[nH]n2)cc1Cl | – | 89.9 | – | 45.0 | – | –
Cc1cn([C@H]2C[C@H](O)[C@@H](CNC(=O)CNC(=O)CN)O2)c(=O)[nH]c1=O | · | · | – | · | · | ·
COC(=O)c1cccc(C(=O)Nc2ccc(C)cc2Br)n1 | – | 64.9 | – | 38.2 | – | –
CCN1C(=O)C2(c3ccccc31)c1c(oc3ccccc3c1=O)C(=O)N2CCOC (centres undefined) | · | · | – | · | · | ·
CC(=O)NNC(=S)Nc1cccc(F)c1 | – | – | – | – | – | –
Nc1c([N+](=O)[O-])cc2c3c(cccc13)CC2 | · | · | – | · | · | ·
COc1cc(C(=O)Nc2nc3ccccc3[nH]2)ccc1OC(F)F | – | 62 | – | 39 | – | –
O=C(Nc1ccc2c(c1)OCO2)c1cccc(Cl)c1 | – | 106.6 | – | 48.8 | – | ?
COc1ccc(-c2cc(C(F)(F)F)nc(-n3ccnc3C)n2)cc1 | – | – | – | – | – | –
O=[N+]([O-])c1cccc(/C=N/Nc2nc(N3CCOCC3)nc(N3CCOCC3)n2)c1 | – | – | – | – | – | –
COC(=O)CCCNC(=O)c1ccc(OC2CCN(CCc3ccccc3)CC2)cc1 | – | – | – | – | – | –
COc1cccc(NC(=O)c2cccc(C)c2[N+](=O)[O-])c1 | – | 125.4 | – | 27.6 | – | –
CC(=O)Oc1cccc(C(=O)Nc2ccc(NC(=O)c3cccs3)cc2)c1 | – | 163 | – | 42 | – | –
CCCOC1CCCN(C(=O)c2ccc(OC3CCN(C(=O)CCOC)CC3)cc2)C1 (centres undefined) | – | – | – | 16 | – | –
COc1ccc(Oc2nccc(OC)c2C#N)cc1 | – | – | – | 19.6 | – | –
Cc1cccc(NC(=O)CCC(=O)c2cccs2)n1 | – | · | – | · | · | ·
Cc1cccc(-c2nnc3sc(-c4ccccc4C)nn23)c1 | – | 46 | – | – | – | –
CC(=O)NCCOc1ccc2oc3ccccc3c2c1 | · | 71.3 | – | 31.3 | – | –
COc1ccccc1NC(=O)c1oc2ccccc2c1C | · | · | – | · | · | ·
CCn1nc(C)cc1C(=O)N1CCc2c([nH]c3ccccc23)C1c1cc(F)ccc1F (centres undefined) | – | 82 | – | 55 | – | –
CCSc1ccccc1-c1nc(-c2ccncc2)no1 | – | – | – | 26.1 | – | –
SMILES | SARS PLpro yeast | Shiga inhibitor | Tb PYK inh | Cycloheximide cs | NS1 function inh | LmPK inhibitor
O=C(c1ccc(=O)oc1)N1CCCc2ccccc21 | – | 76.2 | – | 50.7 | ? | –
C=CCSc1nc2ccccc2n1C(=O)/C=C/c1ccc(OC)c(OC)c1 | – | – | – | – | – | –
CCc1ccc2nc(N(Cc3cccnc3)C(C)=O)sc2c1 | · | · | – | · | · | ·
COc1cccc(OCc2nc3ccccc3[nH]2)c1 | – | 93 | – | 36 | – | –
Cc1ccc(NC(=O)CSCC(=O)NCc2cccc(C(F)(F)F)c2)cc1 | – | · | – | · | · | ·
CCC(C(=O)OCC(=O)N(CCOC)c1c(N)n(Cc2ccccc2)c(=O)[nH]c1=O)c1ccccc1 (centres undefined) | – | – | – | – | – | –
c1ccc2nc(-c3nccs3)ccc2c1 | – | 96 | – | 28 | – | –
CN1CCN(c2ccc(C(=O)c3ccccc3)cc2[N+](=O)[O-])CC1 | – | 32 | – | 40 | – | –
O=C(Nc1ccccc1C(F)(F)F)N1CCC2(CC1)Oc1ccccc1C(=O)N2Cc1ccccc1F | · | · | – | · | · | ·
Cc1nc(N2CCOCC2)c2c(C(=O)NCc3ccc(Cl)cc3)c(C)oc2n1 | · | · | – | · | · | ·
Clc1ccc(Cc2nc(-c3ccncc3)no2)cc1 | – | – | – | 17 | – | –
Cc1ccc2nc(NC(=O)c3ccc(N4C(=O)CCC4=O)cc3)sc2c1 | – | 51 | – | 31 | · | –

Source: PubChem (National Center for Advancing Translational Sciences (NCATS))
